The values that follow come from ChEMBL document CHEMBL1157539, “Thousands of chemical starting points for antimalarial lead identification” (Nature, 2010).

Common to all, as to format: functional
The test system of experiment [1] is Plasmodium falciparum. In words: GSK_TCMDC: Inhibition of Plasmodium falciparum 3D7 in whole red blood cells, using parasite LDH activity as an index of growth. Test compounds present at 2uM.
Experiment [2] relates to Plasmodium falciparum. In words: GSK_TCMDC: Inhibition of Plasmodium falciparum Dd2 in whole red blood cells, using parasite LDH activity as an index of growth. Test compounds present at 2uM.
Experiment [3] has as its system HepG2. Nature of the experiment: GSK_TCMDC: Percent inhibition of human HepG2 cell line. Test compounds present at 10uM.

As for `CC(C)(CN)c1nc(-c2ccc(Br)c(O)c2)c(-c2ccncc2)[nH]1.Cl`, the Inhibition – broadly, the drop in the measured response relative to a control, in per cent – in experiment [1] is listed as 96%; in experiment [2], 97%; in experiment [3], 31%.
The matching figures for `COc1ccc2nc3cc(Cl)ccc3c(N)c2c1.Cl`: 100%, 100% and 100%.
For `CC(C)(C)c1ccc(CNCCOc2ccc(Nc3nnc(-c4ccc(-c5ncc[nH]5)cc4)o3)c3ccccc23)cc1.O=C(O)C(F)(F)F` the same measures were 100%, 88% and 43%.
For `CCOc1cc(Cl)c(C(C)NC(=O)c2cccc(OC)c2)cc1OCC` (configuration not stated) the same measures were 98%, 92% and 29%.
Regarding `CS(=O)(=O)CCNCc1nc(-c2ccc3ncnc(Nc4ccc(OCc5ccccc5)c(Cl)c4)c3c2)cs1.Cl`, the Inhibition worked out at 99% in experiment [1], 55% in experiment [2] and 13% in experiment [3].
For `COc1ccc(NC(=O)C2c3ccccc3C(=O)N(C3CCCC3)C2c2cccs2)c(OC)c1` (configuration not stated) the same measures were 84%, 54% and 3%.
For `Cc1noc(C)c1CN1CCCN(c2ccc3c(c2)CCN(Cc2ccc(-c4ncc[nH]4)cc2)CC3)CC1` the same measures were 98%, 39% and 1%.
The matching figures for `CC(=O)Nc1ccc(OCCN(CC(C)C)c2ccc(C(F)(F)F)c(C#N)c2)c(Cl)c1`: 96%, 95% and 13%.
As for `COc1ccc2nc(C)cc(NC3Cc4ccccc4C3)c2c1.Cl`, the Inhibition in experiment [1] was 98%; in experiment [2] it was 13%; in experiment [3], 20%.
For `O=C(NCCN1CCCC1)c1ccc(-c2cccc(-c3nc4cc(F)ccc4[nH]3)c2)cc1` the same measures were 100%, 2% and 29%.
Turning to `c1ccc(-c2[nH]c3ccccc3c2CN2CCC(N3CCCCC3)CC2)nc1`, the Inhibition is listed as 100% in experiment [1], 82% in experiment [2] and 13% in experiment [3].
The matching figures for `CCCCNC(=O)[C@H](CC1CCCCC1)NC(=O)c1ccc(O)c(-c2ccc(Cl)c(Cl)c2)c1`: 98%, 99% and 0%.
The matching figures for `O=C(N[C@@H](CC1CCCCC1)C(=O)NC1CC1)c1ccc(O)c(-c2cccc(C(F)(F)F)c2)c1`: 99%, 47% and 0%.
On to `CCNc1cc(C)nc(Nc2ccc(NC(=O)c3ccc(OC)c(OC)c3)cc2)n1`, for which the results for the Inhibition in experiment [1], in experiment [2] and in experiment [3] were 100%, 65% and 19%, respectively.
The matching figures for `Cc1noc(C)c1-c1cccc(CNCc2ccc(-c3ccc(-c4nc5cccc(C)c5[nH]4)cc3)cc2)c1.O=C(O)C(F)(F)F`: 100%, 95% and 28%.
Regarding `O=C(Cc1ccccc1)NC(CCN1CCC(NC(=O)c2ccc(Cl)cc2)CC1)c1ccc(Cl)c(Cl)c1` (configuration not stated), the figures for the Inhibition in experiment [1], in experiment [2] and in experiment [3] were 85%, 23% and 17%, respectively.
The matching figures for `COc1ccc(CNC2Cc3ccccc3C2)cc1-c1cccc(S(=O)(=O)NCCN2CCCC2)c1.O=C(O)C(F)(F)F`: 98%, 61% and 48%.
As to `CCN(CCCN1CCCCC1)c1cc(C)nc(Nc2ccc(OC)cc2)n1.O=C(O)C(F)(F)F`, the Inhibition is recorded as 100% in experiment [1], 24% in experiment [2] and 23% in experiment [3].
With `CC(C)NCc1cccc(-c2cccc(NC(=O)c3cccc(Cl)c3)c2)c1.O=C(O)C(F)(F)F`, the Inhibition is listed as 98% in experiment [1], 38% in experiment [2] and 36% in experiment [3].
For the compound `O=C(Nc1cccc(-c2cccc(-c3nc4cc(F)ccc4[nH]3)c2)c1)Nc1ccc2c(c1)OCO2`, the Inhibition in experiment [1] was determined as 100%; in experiment [2], 49%; in experiment [3], 30%.
For `O=C(Nc1ccc2c(c1)CCN2C1CCN(Cc2cccc3cc[nH]c23)C1)c1ccco1` (configuration not stated) the same measures were 88%, 86% and 0%.
For `O=C(NCC1CC1)C1CCN(C(c2ccccc2)c2cc(F)cc(F)c2)CC1` (configuration not stated) the same measures were 99%, 95% and 0%.
For `Cc1nc(C)c(CC(=O)Nc2ccc(-c3cccc(-c4nc5cc(C(F)(F)F)ccc5[nH]4)c3)cc2)s1` the same measures were 86%, 4% and 67%.
With `c1ccc(C(c2ccccc2)N2CCN(C(c3cccnc3)c3nnnn3C3CCCC3)CC2)cc1` (configuration not stated), the values for the Inhibition in experiment [1], in experiment [2] and in experiment [3] were 83%, 59% and 4%, respectively.
For `CN(C)CCCNc1c2ccccc2nc2ccccc12` the same measures were 91%, 4% and 31%.
The matching figures for `CC1CCC2(CC1)NC(N)=NC(=N)N2OCCCCCCCCO` (configuration not stated): 96%, 87% and 2%.
For `Cc1[nH]c(C)c(-c2cc3ccccc3o2)c(=O)c1Cl` the same measures were 92%, 13% and 1%.
Take `Cc1cc(-c2ccc(S(=O)(=O)Nc3cc4c(cc3OC(C)C)CCN(C)CC4)cc2)ccc1Cl.Cl`: the Inhibition is on record as 90% in experiment [1], 19% in experiment [2] and 33% in experiment [3].
With `CC(CCc1ccccc1)NCC(O)c1cccc(C(F)(F)F)c1.Cl` (configuration not stated), the Inhibition in experiment [1] is 99%; in experiment [2] it was 98%; in experiment [3] it was 18%.
